# How the values were obtained:
# Test in all cases: DAPPL (digital affinity profiling via proximity ligation, sequencing); 10 mM Tris-HCl pH 7.5, 50 mM NaCl, 1 mM DTT, 4% glycerol, room temperature, 30 min; GST-TFs on glutathione beads, 16-mer random dsDNA library, 0.1% formaldehyde crosslink after washing; high values mean tight binding
# FLI1 = biological target: T1, FLI1 (Homo sapiens, UniProt Q01543 1-452); conditions: protein: recombinant; tags: N-terminal GST; dsDNA, one strand shown
# T1 sequence: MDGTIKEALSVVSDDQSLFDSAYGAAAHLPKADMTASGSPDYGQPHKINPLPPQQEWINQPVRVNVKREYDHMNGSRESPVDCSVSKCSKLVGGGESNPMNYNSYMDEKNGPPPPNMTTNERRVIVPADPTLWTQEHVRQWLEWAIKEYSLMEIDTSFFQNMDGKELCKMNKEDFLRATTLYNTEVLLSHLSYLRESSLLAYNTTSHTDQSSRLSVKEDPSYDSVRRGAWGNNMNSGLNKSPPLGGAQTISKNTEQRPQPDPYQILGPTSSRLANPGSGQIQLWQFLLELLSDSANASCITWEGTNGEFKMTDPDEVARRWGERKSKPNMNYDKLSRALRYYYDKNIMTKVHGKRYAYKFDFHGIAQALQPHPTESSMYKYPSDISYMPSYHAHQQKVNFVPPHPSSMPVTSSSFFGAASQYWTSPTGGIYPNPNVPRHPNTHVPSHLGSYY
# Outline: (§1)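 GST fusions of human transcription factors were expressed in yeast and captured with glutathione beads. Once given DNA barcodes and pooled alongside a tag-only sample, they were incubated for 30 min at room temperature with 200 nmole of a random double-stranded 16-mer DNA library in Tris/NaCl/DTT/glycerol buffer, then washed, crosslinked (0.1% formaldehyde), proximity-ligated, PCR-amplified and sequenced on an Illumina NextSeq500. The binding signal of each hexamer is its read frequency for a factor divided by its frequency for the tag-only sample.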
# ELK1 = biological target: T2, ELK1 (Homo sapiens, UniProt P19419 1-428); conditions: protein: recombinant; tags: N-terminal GST; dsDNA, one strand shown
# T2 sequence: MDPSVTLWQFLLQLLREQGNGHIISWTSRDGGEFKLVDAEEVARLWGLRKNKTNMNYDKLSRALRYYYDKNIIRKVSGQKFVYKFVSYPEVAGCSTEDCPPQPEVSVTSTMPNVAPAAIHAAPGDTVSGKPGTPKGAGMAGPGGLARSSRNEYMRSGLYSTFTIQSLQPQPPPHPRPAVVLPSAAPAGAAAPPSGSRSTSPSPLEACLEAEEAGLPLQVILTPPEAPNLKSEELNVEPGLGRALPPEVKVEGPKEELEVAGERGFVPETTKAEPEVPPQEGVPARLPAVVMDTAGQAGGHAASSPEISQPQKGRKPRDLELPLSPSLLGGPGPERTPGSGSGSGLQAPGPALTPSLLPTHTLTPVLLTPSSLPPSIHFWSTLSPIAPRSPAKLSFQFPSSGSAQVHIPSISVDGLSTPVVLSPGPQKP
# Outline: as §1
# GABPA = biological target: T3, GABPA (Homo sapiens, UniProt Q06546 1-454); conditions: protein: recombinant; tags: N-terminal GST; dsDNA, one strand shown
# T3 sequence: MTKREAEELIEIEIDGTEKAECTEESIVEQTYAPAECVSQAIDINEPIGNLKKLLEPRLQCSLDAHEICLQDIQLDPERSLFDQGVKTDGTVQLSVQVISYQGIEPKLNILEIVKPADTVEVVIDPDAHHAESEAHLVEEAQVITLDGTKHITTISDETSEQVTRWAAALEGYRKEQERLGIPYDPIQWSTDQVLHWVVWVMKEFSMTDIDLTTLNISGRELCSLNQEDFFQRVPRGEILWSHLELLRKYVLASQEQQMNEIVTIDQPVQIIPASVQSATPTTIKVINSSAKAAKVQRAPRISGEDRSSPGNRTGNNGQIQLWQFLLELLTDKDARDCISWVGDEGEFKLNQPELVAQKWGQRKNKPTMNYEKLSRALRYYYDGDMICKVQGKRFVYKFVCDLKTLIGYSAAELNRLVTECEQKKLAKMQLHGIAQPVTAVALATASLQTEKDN
# Outline: as §1
# ERG = biological target: T4, ERG (Homo sapiens, UniProt P11308 1-479); conditions: protein: recombinant; tags: N-terminal GST; dsDNA, one strand shown
# T4 sequence: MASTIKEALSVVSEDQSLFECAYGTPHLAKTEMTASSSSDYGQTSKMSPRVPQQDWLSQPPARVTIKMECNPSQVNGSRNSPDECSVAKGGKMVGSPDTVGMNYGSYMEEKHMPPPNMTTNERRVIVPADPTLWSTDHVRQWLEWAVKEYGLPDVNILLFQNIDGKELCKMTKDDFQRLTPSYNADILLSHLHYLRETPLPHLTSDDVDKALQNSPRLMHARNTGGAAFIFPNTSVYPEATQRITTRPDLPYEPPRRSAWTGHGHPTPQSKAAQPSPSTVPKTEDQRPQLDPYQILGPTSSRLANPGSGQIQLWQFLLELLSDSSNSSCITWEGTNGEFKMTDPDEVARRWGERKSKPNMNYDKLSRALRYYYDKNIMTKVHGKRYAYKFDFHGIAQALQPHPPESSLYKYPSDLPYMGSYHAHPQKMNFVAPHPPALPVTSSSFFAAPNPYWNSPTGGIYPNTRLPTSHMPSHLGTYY
# Outline: as §1
# ELF1 = ELF1 (Homo sapiens, UniProt P32519 1-619); conditions: protein: recombinant; tags: N-terminal GST; dsDNA, one strand shown
# Outline: as §1
# EHF = biological target: T5, EHF (Homo sapiens, UniProt Q9NZC4 1-300); conditions: protein: recombinant; tags: N-terminal GST; dsDNA, one strand shown
# T5 sequence: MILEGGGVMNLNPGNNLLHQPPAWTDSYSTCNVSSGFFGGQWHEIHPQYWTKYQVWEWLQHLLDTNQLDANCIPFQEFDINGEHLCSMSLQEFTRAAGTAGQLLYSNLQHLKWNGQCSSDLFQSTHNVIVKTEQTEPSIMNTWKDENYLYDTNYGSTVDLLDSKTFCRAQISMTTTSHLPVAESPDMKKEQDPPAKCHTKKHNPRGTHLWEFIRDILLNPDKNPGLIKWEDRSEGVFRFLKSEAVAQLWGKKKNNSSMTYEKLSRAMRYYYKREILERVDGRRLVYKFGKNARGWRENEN
# Outline: as §1
# SPI1 = SPI1 (Homo sapiens, UniProt P17947 1-270); conditions: protein: recombinant; tags: N-terminal GST; dsDNA, one strand shown
# Outline: as §1
# SPIB = SPIB (Homo sapiens, UniProt Q01892 1-262); conditions: protein: recombinant; tags: N-terminal GST; dsDNA, one strand shown
# Outline: as §1
# FEV = biological target: T6, FEV (Homo sapiens, UniProt Q99581 1-238); conditions: protein: recombinant; tags: N-terminal GST; dsDNA, one strand shown
# T6 sequence: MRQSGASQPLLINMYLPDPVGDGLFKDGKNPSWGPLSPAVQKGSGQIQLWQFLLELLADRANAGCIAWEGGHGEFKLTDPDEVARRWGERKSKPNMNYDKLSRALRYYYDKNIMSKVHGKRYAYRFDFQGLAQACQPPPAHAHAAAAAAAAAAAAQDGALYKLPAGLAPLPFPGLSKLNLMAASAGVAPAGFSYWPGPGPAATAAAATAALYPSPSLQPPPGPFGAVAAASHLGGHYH
# Outline: as §1
# ETV5 = ETV5 (Homo sapiens, UniProt P41161 1-510); conditions: protein: recombinant; tags: N-terminal GST; dsDNA, one strand shown
# Outline: as §1
# HSF1 = HSF1 (Homo sapiens, UniProt Q00613 1-529); conditions: protein: recombinant; tags: N-terminal GST; chain copies: 3; dsDNA, one strand shown
# Outline: as §1
# SPIC = biological target: T7, SPIC (Homo sapiens, UniProt Q8N5J4 1-248); conditions: protein: recombinant; tags: N-terminal GST; dsDNA, one strand shown
# T7 sequence: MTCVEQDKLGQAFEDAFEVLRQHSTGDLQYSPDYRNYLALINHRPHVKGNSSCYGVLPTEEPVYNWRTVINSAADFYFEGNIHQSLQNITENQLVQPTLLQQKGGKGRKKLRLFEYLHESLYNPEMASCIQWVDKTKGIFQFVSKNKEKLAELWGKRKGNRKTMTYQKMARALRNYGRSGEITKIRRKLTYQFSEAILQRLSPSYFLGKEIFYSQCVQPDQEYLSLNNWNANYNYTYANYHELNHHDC
# Outline: as §1
# ELF4 = ELF4 (Homo sapiens, UniProt Q99607 1-663); conditions: protein: recombinant; tags: N-terminal GST; dsDNA, one strand shown
# Outline: as §1
# ELK4 = biological target: T8, ELK4 (Homo sapiens, UniProt P28324-2 1-405); conditions: protein: recombinant; tags: N-terminal GST; dsDNA, one strand shown
# T8 sequence: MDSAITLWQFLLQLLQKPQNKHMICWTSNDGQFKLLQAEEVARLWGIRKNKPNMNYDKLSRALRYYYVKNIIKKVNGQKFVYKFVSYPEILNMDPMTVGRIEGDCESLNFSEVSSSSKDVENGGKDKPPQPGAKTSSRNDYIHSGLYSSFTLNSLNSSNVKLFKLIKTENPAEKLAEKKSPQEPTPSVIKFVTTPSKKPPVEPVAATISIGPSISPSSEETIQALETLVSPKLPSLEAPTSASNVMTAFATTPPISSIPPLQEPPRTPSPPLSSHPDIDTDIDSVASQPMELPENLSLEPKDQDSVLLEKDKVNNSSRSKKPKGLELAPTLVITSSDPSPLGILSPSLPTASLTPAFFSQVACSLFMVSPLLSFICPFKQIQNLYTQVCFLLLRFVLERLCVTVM
# Outline: as §1
# ETV2 = biological target: T9, ETV2 (Homo sapiens, UniProt O00321 1-342); conditions: protein: recombinant; tags: N-terminal GST; dsDNA, one strand shown
# T9 sequence: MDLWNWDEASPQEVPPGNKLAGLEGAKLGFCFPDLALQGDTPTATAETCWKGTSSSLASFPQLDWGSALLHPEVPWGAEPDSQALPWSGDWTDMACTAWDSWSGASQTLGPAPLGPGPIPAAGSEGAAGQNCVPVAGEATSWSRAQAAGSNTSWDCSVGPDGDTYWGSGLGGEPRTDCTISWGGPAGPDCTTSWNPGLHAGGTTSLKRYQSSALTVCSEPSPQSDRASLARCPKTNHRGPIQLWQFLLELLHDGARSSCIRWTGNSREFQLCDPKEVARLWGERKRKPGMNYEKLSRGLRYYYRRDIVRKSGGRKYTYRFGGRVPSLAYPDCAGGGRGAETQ
# Outline: as §1
# ELF3 = biological target: T10, ELF3 (Homo sapiens, UniProt P78545 1-371); conditions: protein: recombinant; tags: N-terminal GST; dsDNA, one strand shown
# T10 sequence: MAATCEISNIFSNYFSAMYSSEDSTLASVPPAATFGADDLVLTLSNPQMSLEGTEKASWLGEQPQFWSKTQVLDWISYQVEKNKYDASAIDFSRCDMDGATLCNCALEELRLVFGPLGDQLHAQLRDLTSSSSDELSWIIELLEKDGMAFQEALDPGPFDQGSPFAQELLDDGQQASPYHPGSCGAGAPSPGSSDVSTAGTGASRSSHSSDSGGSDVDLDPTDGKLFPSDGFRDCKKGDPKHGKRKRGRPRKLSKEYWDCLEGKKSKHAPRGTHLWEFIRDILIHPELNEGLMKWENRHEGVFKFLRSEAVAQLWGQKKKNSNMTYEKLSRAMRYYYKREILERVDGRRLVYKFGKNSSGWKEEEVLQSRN
# Outline: as §1
# ETV1 = ETV1 (Homo sapiens, UniProt P50549 1-477); conditions: protein: recombinant; tags: N-terminal GST; dsDNA, one strand shown
# Outline: as §1
# Sequence of ELF4 (Q99607 whole entry): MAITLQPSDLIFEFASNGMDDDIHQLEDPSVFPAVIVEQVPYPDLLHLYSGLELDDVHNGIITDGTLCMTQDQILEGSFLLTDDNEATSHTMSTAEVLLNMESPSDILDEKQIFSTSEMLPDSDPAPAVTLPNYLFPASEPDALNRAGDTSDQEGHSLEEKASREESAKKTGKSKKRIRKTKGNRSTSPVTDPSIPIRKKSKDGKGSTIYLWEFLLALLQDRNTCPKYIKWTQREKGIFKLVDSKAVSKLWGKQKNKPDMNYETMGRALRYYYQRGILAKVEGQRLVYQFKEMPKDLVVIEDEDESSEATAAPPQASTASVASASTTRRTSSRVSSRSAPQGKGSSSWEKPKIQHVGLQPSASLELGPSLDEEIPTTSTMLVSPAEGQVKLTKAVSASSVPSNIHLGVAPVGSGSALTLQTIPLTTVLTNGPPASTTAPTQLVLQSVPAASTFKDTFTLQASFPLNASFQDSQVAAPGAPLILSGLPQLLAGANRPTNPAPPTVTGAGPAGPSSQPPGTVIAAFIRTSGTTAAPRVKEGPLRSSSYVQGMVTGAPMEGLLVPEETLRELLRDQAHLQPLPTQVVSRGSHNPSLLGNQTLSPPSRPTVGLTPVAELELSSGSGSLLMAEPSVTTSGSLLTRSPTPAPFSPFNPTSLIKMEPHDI
# Sequence of ELF1 (P32519 whole entry): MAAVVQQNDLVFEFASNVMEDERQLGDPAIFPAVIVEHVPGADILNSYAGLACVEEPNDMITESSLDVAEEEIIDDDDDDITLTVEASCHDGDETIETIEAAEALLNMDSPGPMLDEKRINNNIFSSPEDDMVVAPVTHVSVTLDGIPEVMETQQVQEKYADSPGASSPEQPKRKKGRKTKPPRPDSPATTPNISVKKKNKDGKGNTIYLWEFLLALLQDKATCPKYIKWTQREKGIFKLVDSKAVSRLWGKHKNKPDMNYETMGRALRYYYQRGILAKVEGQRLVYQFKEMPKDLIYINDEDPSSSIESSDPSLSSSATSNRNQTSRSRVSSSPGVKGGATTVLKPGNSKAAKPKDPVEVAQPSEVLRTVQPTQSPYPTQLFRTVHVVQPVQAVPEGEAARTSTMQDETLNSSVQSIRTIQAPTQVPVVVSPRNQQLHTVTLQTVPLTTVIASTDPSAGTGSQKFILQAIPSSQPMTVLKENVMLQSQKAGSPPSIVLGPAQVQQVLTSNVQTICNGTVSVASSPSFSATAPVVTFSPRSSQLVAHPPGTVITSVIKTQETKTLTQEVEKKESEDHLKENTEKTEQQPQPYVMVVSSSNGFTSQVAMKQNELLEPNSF
# Sequence of ETV1 (P50549 whole entry): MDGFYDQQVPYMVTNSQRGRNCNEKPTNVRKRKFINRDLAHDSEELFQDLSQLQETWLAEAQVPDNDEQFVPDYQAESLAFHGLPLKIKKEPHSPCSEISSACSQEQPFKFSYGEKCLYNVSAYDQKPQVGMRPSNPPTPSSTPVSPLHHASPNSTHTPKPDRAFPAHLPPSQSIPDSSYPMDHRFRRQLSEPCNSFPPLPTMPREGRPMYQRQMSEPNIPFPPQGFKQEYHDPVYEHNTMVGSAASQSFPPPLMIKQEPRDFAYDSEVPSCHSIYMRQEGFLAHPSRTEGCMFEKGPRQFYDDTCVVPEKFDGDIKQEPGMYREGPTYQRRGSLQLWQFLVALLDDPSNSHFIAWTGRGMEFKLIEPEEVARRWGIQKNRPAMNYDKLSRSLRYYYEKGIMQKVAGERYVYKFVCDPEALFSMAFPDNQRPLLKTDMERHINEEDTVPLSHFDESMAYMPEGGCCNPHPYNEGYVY
# Sequence of HSF1 (Q00613 whole entry): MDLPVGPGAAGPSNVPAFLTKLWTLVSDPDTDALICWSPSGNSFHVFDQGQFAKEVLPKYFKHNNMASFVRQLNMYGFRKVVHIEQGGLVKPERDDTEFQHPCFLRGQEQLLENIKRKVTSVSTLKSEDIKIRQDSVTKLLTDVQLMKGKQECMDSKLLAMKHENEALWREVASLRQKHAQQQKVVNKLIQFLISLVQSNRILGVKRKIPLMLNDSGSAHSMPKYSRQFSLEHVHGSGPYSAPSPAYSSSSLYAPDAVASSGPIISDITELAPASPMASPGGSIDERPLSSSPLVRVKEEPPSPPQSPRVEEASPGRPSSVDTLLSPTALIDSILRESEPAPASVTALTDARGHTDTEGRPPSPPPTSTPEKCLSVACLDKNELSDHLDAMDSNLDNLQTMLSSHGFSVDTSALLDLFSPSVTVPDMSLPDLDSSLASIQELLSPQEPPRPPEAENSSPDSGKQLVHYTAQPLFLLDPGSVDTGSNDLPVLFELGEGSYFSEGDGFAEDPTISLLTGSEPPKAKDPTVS
# Sequence of ETV5 (P41161 whole entry): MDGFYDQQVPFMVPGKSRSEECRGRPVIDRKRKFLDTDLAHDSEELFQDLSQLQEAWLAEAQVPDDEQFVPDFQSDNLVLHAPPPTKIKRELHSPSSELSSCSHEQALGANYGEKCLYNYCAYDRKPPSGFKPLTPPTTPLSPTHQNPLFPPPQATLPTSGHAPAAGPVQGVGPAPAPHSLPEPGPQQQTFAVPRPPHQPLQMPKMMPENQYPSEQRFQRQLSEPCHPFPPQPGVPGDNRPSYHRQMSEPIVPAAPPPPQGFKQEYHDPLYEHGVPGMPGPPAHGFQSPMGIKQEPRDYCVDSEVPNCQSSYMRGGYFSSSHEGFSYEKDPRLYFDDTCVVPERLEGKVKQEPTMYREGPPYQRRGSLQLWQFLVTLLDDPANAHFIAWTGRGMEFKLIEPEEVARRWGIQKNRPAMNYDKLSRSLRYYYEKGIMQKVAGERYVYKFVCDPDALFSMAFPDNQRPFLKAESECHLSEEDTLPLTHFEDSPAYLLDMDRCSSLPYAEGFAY
# Sequence of SPIB (Q01892 whole entry): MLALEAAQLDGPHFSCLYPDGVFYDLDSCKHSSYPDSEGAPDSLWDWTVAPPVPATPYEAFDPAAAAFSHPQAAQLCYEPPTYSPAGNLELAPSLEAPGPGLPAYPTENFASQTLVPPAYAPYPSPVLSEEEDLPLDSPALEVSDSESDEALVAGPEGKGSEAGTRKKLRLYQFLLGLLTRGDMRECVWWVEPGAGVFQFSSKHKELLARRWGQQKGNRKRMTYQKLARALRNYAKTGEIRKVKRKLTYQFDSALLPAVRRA
Sequence,binding signal (FLI1),binding signal (ELK1),binding signal (GABPA),binding signal (ERG),binding signal (ELF1),binding signal (EHF),binding signal (SPI1),binding signal (SPIB),binding signal (FEV),binding signal (ETV5),binding signal (HSF1),binding signal (SPIC),binding signal (ELF4),binding signal (ELK4),binding signal (ETV2),binding signal (ELF3),binding signal (ETV1)
ACCTCG,"1 fold enrichment (6-mer frequency, TF over GST control)","1.18 fold enrichment (6-mer frequency, TF over GST control)","1.24 fold enrichment (6-mer frequency, TF over GST control)","1.15 fold enrichment (6-mer frequency, TF over GST control)","1.11 fold enrichment (6-mer frequency, TF over GST control)","1.16 fold enrichment (6-mer frequency, TF over GST control)","1.14 fold enrichment (6-mer frequency, TF over GST control)","1.19 fold enrichment (6-mer frequency, TF over GST control)","1.05 fold enrichment (6-mer frequency, TF over GST control)","1.11 fold enrichment (6-mer frequency, TF over GST control)","1.14 fold enrichment (6-mer frequency, TF over GST control)","1.17 fold enrichment (6-mer frequency, TF over GST control)","1.18 fold enrichment (6-mer frequency, TF over GST control)","1.35 fold enrichment (6-mer frequency, TF over GST control)","1.28 fold enrichment (6-mer frequency, TF over GST control)","1.23 fold enrichment (6-mer frequency, TF over GST control)","1.15 fold enrichment (6-mer frequency, TF over GST control)"
GTGCTC,"1.26 fold enrichment (6-mer frequency, TF over GST control)","1.18 fold enrichment (6-mer frequency, TF over GST control)","1.25 fold enrichment (6-mer frequency, TF over GST control)","1.2 fold enrichment (6-mer frequency, TF over GST control)","1.19 fold enrichment (6-mer frequency, TF over GST control)","1.22 fold enrichment (6-mer frequency, TF over GST control)","1.36 fold enrichment (6-mer frequency, TF over GST control)","1.3 fold enrichment (6-mer frequency, TF over GST control)","1.11 fold enrichment (6-mer frequency, TF over GST control)","1.15 fold enrichment (6-mer frequency, TF over GST control)","1.05 fold enrichment (6-mer frequency, TF over GST control)","1.21 fold enrichment (6-mer frequency, TF over GST control)","1.12 fold enrichment (6-mer frequency, TF over GST control)","1.05 fold enrichment (6-mer frequency, TF over GST control)","1.16 fold enrichment (6-mer frequency, TF over GST control)","1.26 fold enrichment (6-mer frequency, TF over GST control)","1.29 fold enrichment (6-mer frequency, TF over GST control)"

# From paper PMC7862700, “An all-to-all approach to the identification of sequence-specific readers for epigenetic DNA modifications on cytosine”
